Results taken from PubChem BioAssay AID1508600 (Functional Genomics Laboratory (NCATS/FGL), 2020).
The campaign covered roughly 53,000 sequences. About 3,700 (7%) were called active. This is one part of a sample in which actives are shown more often than they occur. Values without a mark were called inactive.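 How the source made its calls: active means gene knockdowns whose robust z-score for IL-1 alpha signal is at least 2 or at most -2, so actives lie on both sides; inactive means the rest.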

experiment: Components of the Cytosolic LPS Sensing Pathway: Gene Identification via Genome-wide siRNA Screen; conditions: RAW264.7 macrophages, IL-1a HTRF, actives lie on both sides, screened at 100 nM (by protocol), cells primed 5 h with Pam3CSK4 first;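 further: robust z of the log signal after scaling to non-targeting control siRNA wells of the plate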
How it was run: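 Read-out: IL-1a HTRF on supernatant, divided by plate negative-control median ×100, log-transformed and converted to robust z-score. Cells were RAW264.7 given 100 nM siRNA, Pam3CSK4-primed 5 hours, then LipidA-transfected 24 hour.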

| Sequence | z-score |
| --- | --- |
| CCUUGUCGAGCACAUGAGATT against Zfp69 | 0.0825 |
| GCAAAUAAGAUUGCGUCUGTT against Cpa2 | 2.89 (active) |
| GGGUUUCUUGUUGGUUUUATT against Dock5 | 2.29 (active) |
| GGCUAUUGUACAACUUAUATT against Pafah1b2 | 2.1 (active) |
| CCGGUUACAAACUCAACUGTT against Syne3 | -0.285 |
| GGUGGAACACAUAUUUUAATT against Tbc1d13 | 0.837 |
| GGUUCCAAGUCAAAGAGUUTT against Foxl1 | -0.47 |
| GCAUAGCCACAAGGUUAAUTT against Nat8f4 | 0.35 |
| GGUUCAGUUUGGAAAUGAATT against Rbm26 | 0.809 |
| CCGUGUCUUAGGUGAUCACTT against H2-DMb1 | 0.391 |
| GGCAACUUGAUUGUAAACUTT against Zic2 | 0.795 |
| GGAAUUAUAAAAGACCACGTT against Kctd12b | 2.39 (active) |
| CGGCUUACGCAUGUCUAUGTT against Polr2a | -2.01 (active) |
| GCACUGUCGCAUCAUCAGATT against D230025D16Rik | 1.83 |
| CGGAGUGUACCAUCUACACTT against Agpat4 | 0.193 |
| GUGACAAUGAAAAAUGUGUTT against Clec4b1 | -2.42 (active) |
| GACUAUGUGGUCUACUCGUTT against Drd4 | 2.86 (active) |
| GCAUUUAAAAUACACGGUGTT against Arg1 | 0.264 |
| GGACUGGUUCUUCAGUACCTT against Cradd | 2.21 (active) |
| GGAGUUGCAUCACUUGCUCTT against BC016579 | 0.441 |
| GGUUCCAUAACCUGUGUCATT against Fbxo28 | 0.272 |
| GGAAGUGUGAACUUCAUCATT against Zdhhc6 | 2.78 (active) |

| Sequence | z-score |
| --- | --- |
| GGUAGACCUAGAACAGCACTT against Ttyh2 | -0.495 |
| GGAAAGAAACUUAAAGUGGTT against Tfdp1 | 2.64 (active) |
| GGAAGAGGCCAGCUAUAACTT against Dcaf1 | -2.51 (active) |
| GGAAAACUGCUUUGAGCUGTT against Thap7 | 2.72 (active) |
| GCUAGGUGUUUGAAGCCUCTT against Mixl1 | -0.834 |
| GGCUAUCUUUUCAGCUUUATT against Sox30 | 0.212 |
| GCCUUUUGUACUAAGGUCCTT against Zfp715 | 1.65 |
| CGACAUAGCUUCUGUACUGTT against Spaca9 | -1.42 |
| CCUGGCUAUUGGUGAGUGATT against Slc30a3 | 1.9 |
| CGAUCGAUAAAUGUAAUGATT against Heatr5a | -0.0662 |
| GCCAUGUUCCCAUUUAACUTT against A730018C14Rik | 1.34 |
| GGCGACAAAAAGGCUAAGCTT against Khnyn | 0.437 |
| GCAGAUCAAAUUUAGCUGATT against Wwc2 | 0.266 |
| GCAGACUCCCAUGUGGAUUTT against 1700067K01Rik | 1.96 |
| CCUUCGUGUUCACUUUAAGTT against Rpl17 | -1.5 |
| GGUGAUGUCAAGAGUUUUCTT against Hacd2 | 3.56 (active) |
| GCACAUAAAAUGCUCACUGTT against Rgr | -0.084 |
| GGCCUGCUAUAUGCAUUCCTT against Krtap12-1 | 0.974 |
| CGGACACAUGAUUGUCUUCTT against Npas1 | 1.25 |
| GCUCUAGGAAUCCAAAUAUTT against 9930014A18Rik | 0.8 |
| CGUGGGACCUGGUAUGUAATT against Slc22a12 | 2.79 (active) |
| GGAGUGACAAAAGAAAUAATT against Nudt12 | 0.489 |

| Sequence | z-score |
| --- | --- |
| CGGACUUACCAAAAGCGCATT against Lss | 3.16 (active) |
| CUUAAAGGAAUCCUGGUGGTT against Fam169b | 0.0229 |
| UACUCGUAUUCUUAAUUGCTT against Acsl1 | -0.272 |
| GGUACUGGACCAAAUUGCUTT against Ppp1r15b | 2.26 (active) |
| GGAUGAUCUUGGUGUACACTT against Tmem91 | 3.04 (active) |
| GGCACAUUGUGGUGUCUUGTT against Pycr1 | -3e-05 |
| GGCCCACAGUUUGUGACUGTT against Larp7 | -1.1 |
| GGUGGAGACACUGAAGGUUTT against Akap1 | 0.314 |
| GCUGUAUCCAGCUUUUCGGTT against Tcf3 | -0.43 |
| GGAAGCUGAAGGUUUGCCATT against Wipi2 | -0.529 |
| GGGCUGAUGUGGGCUAAAUTT against Tmem38a | 2.47 (active) |
| CCUGAGCUAGAAUCUCAGATT against Zmat2 | 0.715 |
| GCUUAUUUCGCCUAUGUGGTT against Slc24a2 | -1.11 |
| GGGCUAUGCCUACUACACUTT against Fn3k | 0.976 |
| GGGUAUGACAACAAACUUCTT against Gabrg2 | -0.422 |
| GGCUUAAGGCUAAUGGUCUTT against Fxyd5 | -0.778 |
| GGAACCUUCAGAGCGACUUTT against Trib3 | 0.224 |
| GCAGUUCUCCUAUUUCAUCTT against Cdc45 | 2.03 (active) |
| GCCGCUAACUAAAGUCAAATT against Aloxe3 | 1.15 |
| GGAACUGAUAUCAUGUACATT against Slc25a5 | 2.15 (active) |
| GAUGAAAGCUACAAUGAAGTT against Srpx2 | 1.67 |
| GGUGCUUGUGGGUAACAAGTT against Rab33a | 1.94 |

| Sequence | z-score |
| --- | --- |
| GGAGCUUACAUGGUCCCUATT against Prss37 | -0.238 |
| GCACAACAUCACGGUGAACTT against Adcy5 | -0.672 |
| GGAUCAUCAAGAUAUAGAUTT against Trpm7 | 2.44 (active) |
| GGAUGACAUUUCAGUGUGGTT against Matn4 | 0.561 |
| UGGUUGUGAUCAACAGAAUTT against Cyp2d12 | -0.933 |
| GAGAAACAACAAUUUGGGATT against Gm20815 | 2.07 (active) |
| GCAUGCGACUCUGUUCUCGTT against Gtf2a2 | -0.228 |
| GGCGUAUGCAGAAUUCUACTT against Cox6c | -0.0709 |
| GGUCUCAAGUUUUACAUUCTT against Prss35 | 2.2 (active) |
| GGCGAAAUGAACACAAAGCTT against Edf1 | 0.983 |
| GUAGAAGAUGGAAUUUUUGTT against Rpl22l1 | 0.048 |
| GGCAGUUAACACUUAAUGATT against Foxp2 | 0.609 |
| GGUGUUUAAUUGCUCACUATT against Gramd4 | 1.13 |
| CGACAAACUACAUAGCAGATT against Brms1 | 0.823 |
| GGAACCUCUCAAUUUUGCGTT against Pik3ip1 | 0.659 |
| GCAGGAAGUACUCCUAUCCTT against Letm2 | -0.861 |
| CCUGAUACCCAAAGACUCATT against Dnaic1 | -1.38 |
| CCAUGUUUAUGGCACGCUGTT against Postn | 0.536 |
| GGAAAAAUUAGACCGUGAGTT against Pcdhb4 | -0.299 |
| GGUGGUUGUUAUUGAAAAGTT against Mical3 | 1.34 |
| GGCAUUGCAUUCUCACAUGTT against Gabarapl1 | 0.319 |
| GGAAAACACGUUCACUAUATT against Elp2 | 0.021 |

| Sequence | z-score |
| --- | --- |
| GGUCACUUCAUCCAUAGCUTT against Atmin | -1.79 |
| GCCCUUACUUAGGUCUAGGTT against Kctd12 | -0.522 |
| GCACAGUAGUUCUUGCAUCTT against Olfr891 | 0.13 |
| CCUUCAACUAUGGCAAAUATT against Cacul1 | -0.241 |
| GGUACAUUGGCAUUGUGAATT against Hnrnpf | 0.525 |
| GGCAGACAGUCUAACAGAUTT against Krt6a | 0.283 |
| GGAAGACACACAGUACAUGTT against Rfx2 | 2.92 (active) |
| CGAAUGACCUCGAUAGCUGTT against Gm5082 | 0.195 |
| CGAUAUGUGUUUGUAAUGGTT against Atp6v1d | -0.853 |
| GGAAAUCGAUUCUCAUGAUTT against St6gal2 | 0.00146 |
| CCGUGACAGUCAUGUUGAUTT against Amt | 0.235 |
| CGAACCCUAGCGGAAAUUGTT against Nono | -1.54 |
| GCCCUGCACCAGAAAAACATT against Stk40 | -0.662 |
| GGUCACGAUUCUGUCAGACTT against Ctnnal1 | 3.57 (active) |
| GGUCUGAUAACUCUGGAGGTT against Snf8 | -0.0859 |
| GGCAACAUGACAAUUGUGGTT against Olfr1215 | -0.00863 |
| CGCAAGAUCCUCAAACGAGTT against Proc | -0.358 |
| GGUGGCUCAGAAAUCCUAUTT against Rbpjl | -0.206 |
| GGAAUAUCCAGUAUUGAUUTT against Cd180 | -0.396 |
| GGUGCCGAACGUGUAAUUATT against Rarb | 0.936 |
